Data on 34 targets can be found in the supplement of paper PMC10849652.

About 7,900 targets were measured; listed, in parts, are those with a hit and a random draw of the rest. About 0.6% of all pairs of compound and target were hits. A number with no mark means an inactive call.

Sequence of UniProt O94979 (O94979 whole entry, looked up): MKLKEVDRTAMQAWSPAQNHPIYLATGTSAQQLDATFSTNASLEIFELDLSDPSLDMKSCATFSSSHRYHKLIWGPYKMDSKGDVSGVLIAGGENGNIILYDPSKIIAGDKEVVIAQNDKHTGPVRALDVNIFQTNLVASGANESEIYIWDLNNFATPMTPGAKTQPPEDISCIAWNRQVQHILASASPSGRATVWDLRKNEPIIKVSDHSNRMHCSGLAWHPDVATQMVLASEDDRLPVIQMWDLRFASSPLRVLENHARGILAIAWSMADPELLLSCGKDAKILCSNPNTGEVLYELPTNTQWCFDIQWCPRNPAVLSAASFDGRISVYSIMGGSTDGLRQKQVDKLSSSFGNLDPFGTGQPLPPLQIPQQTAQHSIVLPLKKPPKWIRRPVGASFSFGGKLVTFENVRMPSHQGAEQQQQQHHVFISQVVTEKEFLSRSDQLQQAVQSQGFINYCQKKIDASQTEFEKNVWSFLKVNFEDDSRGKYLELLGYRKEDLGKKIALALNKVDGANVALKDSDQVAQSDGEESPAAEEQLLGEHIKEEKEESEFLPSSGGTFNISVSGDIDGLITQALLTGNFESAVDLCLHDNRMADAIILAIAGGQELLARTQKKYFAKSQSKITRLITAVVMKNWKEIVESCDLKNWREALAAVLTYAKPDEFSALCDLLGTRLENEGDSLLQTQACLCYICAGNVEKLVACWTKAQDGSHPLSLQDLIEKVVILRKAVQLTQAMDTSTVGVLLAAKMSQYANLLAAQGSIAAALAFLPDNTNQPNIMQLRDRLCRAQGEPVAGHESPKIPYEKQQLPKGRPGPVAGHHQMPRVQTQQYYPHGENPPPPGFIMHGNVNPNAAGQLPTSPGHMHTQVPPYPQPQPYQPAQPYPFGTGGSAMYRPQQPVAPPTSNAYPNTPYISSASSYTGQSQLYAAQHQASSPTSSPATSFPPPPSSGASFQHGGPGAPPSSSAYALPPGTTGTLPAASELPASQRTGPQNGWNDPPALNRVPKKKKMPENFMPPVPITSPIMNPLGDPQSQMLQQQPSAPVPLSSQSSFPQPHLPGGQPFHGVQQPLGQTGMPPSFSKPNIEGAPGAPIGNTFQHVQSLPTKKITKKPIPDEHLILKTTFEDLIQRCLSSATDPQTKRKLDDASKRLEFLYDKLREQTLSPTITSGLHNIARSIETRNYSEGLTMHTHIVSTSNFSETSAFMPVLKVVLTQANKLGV
Sequence of UniProt O43819 (O43819 whole entry, looked up): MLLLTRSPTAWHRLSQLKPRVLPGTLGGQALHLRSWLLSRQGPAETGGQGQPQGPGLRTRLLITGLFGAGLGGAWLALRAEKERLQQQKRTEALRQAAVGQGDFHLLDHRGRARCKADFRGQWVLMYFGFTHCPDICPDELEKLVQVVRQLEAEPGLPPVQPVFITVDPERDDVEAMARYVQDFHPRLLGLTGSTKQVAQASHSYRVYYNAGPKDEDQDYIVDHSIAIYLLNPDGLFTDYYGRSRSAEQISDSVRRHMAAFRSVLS
Sequence of UniProt Q8N0T1 (Q8N0T1 whole entry, looked up): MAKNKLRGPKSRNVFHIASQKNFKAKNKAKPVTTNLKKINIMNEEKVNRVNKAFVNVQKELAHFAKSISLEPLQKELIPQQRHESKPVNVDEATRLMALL
Sequence of UniProt Q9UKL0 (Q9UKL0 whole entry, looked up): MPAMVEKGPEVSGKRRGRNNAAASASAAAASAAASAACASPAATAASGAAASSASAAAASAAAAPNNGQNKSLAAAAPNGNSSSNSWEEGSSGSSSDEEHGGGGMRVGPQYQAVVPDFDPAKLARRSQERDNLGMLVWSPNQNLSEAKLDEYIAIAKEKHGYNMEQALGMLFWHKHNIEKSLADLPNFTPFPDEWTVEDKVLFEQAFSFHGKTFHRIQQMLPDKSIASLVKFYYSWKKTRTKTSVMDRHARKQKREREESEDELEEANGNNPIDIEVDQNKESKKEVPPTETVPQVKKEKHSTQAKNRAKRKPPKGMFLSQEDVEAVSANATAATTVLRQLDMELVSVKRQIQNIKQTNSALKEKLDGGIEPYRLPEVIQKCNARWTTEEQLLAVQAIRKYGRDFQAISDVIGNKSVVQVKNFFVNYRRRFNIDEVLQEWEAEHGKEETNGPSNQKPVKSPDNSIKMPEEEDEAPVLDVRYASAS
Sequence of UniProt Q6NUM9 (Q6NUM9 whole entry, looked up): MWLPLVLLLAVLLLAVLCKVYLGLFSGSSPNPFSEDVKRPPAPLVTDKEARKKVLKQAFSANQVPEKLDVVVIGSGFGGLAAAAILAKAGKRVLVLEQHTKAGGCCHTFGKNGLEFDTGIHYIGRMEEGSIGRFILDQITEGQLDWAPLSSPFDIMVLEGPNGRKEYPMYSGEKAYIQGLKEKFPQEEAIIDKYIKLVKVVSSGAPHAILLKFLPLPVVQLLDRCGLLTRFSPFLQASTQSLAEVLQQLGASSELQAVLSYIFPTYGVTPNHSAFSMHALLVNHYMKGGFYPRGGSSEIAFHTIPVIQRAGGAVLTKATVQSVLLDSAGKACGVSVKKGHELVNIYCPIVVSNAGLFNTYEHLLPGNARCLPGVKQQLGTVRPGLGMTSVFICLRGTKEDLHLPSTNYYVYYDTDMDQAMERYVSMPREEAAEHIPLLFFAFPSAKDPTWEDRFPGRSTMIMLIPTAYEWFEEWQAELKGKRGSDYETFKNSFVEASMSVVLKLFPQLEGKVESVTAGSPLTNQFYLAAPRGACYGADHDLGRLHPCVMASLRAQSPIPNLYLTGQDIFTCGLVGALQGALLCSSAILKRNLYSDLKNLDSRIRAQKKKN
Sequence of UniProt Q9BXP2 (Q9BXP2 whole entry, looked up): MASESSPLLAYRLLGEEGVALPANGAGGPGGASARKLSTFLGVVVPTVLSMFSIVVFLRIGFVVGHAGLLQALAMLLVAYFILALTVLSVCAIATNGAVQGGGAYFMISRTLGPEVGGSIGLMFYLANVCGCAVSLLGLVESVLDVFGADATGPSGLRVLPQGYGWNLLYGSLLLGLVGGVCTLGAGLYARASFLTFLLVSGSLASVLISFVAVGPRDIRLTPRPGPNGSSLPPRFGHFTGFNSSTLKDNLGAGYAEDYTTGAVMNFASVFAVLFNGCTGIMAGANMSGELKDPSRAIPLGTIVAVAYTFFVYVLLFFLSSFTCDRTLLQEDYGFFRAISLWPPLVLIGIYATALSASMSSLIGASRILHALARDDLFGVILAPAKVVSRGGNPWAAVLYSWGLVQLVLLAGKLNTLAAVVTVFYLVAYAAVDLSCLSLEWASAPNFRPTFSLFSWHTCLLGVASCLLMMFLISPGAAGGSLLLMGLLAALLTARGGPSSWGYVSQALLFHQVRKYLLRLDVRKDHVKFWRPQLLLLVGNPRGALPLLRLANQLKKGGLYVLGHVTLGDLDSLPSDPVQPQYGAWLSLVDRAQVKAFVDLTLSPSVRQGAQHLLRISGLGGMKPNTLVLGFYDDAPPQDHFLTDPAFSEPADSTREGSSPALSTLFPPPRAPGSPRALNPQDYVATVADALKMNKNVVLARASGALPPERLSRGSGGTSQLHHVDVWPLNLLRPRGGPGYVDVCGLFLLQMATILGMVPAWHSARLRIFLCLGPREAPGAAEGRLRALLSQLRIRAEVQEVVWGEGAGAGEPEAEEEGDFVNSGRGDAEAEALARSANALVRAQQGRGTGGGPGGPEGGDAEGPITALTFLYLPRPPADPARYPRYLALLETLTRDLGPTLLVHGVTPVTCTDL
Sequence of UniProt O95486 (O95486 whole entry, looked up): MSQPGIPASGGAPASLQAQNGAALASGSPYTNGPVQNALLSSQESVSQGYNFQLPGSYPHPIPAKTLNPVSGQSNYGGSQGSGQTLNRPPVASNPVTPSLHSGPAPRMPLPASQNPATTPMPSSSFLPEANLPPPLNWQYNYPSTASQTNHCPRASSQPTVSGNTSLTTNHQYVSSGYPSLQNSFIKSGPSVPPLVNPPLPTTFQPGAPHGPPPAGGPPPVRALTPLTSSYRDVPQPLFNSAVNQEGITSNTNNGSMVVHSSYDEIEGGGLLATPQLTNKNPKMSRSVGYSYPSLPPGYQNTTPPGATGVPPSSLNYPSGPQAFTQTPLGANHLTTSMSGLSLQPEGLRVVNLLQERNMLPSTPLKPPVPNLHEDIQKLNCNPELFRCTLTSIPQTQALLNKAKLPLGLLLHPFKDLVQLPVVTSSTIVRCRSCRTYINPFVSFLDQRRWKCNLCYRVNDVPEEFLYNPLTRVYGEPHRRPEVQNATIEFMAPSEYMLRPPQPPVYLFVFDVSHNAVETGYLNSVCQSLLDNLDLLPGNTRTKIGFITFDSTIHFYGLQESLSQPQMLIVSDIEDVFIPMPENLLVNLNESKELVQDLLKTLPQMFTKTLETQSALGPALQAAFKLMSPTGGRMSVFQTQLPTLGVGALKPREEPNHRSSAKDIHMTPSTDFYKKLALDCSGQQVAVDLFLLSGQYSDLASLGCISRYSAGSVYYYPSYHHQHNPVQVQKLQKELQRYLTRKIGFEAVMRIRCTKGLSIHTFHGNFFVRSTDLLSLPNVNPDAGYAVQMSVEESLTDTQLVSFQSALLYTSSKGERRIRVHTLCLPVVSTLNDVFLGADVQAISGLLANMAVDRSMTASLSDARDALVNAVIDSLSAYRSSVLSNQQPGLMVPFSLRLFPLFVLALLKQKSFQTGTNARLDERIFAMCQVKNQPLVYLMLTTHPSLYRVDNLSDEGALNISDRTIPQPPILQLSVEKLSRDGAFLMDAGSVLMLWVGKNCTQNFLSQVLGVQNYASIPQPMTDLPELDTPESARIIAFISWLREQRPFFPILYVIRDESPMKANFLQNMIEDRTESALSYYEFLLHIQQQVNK
Sequence of UniProt O14796 (O14796 whole entry, looked up): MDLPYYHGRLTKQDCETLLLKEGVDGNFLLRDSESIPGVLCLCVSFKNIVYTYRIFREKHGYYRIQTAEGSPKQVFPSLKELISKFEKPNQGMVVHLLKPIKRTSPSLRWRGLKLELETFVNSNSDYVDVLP
Sequence of UniProt P51151 (P51151 whole entry, looked up): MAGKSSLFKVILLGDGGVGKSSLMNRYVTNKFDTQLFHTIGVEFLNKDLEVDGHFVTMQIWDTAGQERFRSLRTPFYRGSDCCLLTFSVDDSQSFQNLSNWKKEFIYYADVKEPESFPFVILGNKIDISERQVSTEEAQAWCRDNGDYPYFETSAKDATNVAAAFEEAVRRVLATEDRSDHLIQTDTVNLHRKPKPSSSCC

Compound in the first test: CCN(CCCOc1ccc2c(Nc3cc(CC(=O)Nc4cccc(F)c4)[nH]n3)ncnc2c1)CCOP(=O)(O)O [barasertib]
Put plainly: log2 fold change, soluble protein after heating vs DMSO (PISA); higher = thermal stabilisation; K562 cells, 10 uM, 30 min; active = over 0.2 and 3.5 SD of the protein, either way, in both replicates (recomputed). A digest of the protocol: (§1)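 K562 cells at 2×10^6 cells/mL were exposed to 10 μM compound for 30 min, then aliquots were heated for 3 min across 48°C-58°C, pooled, and extracted in PBS containing 0.5% NP-40 at 4°C. The supernatant after 21,000xg for 90 min was taken as soluble protein and measured by TMTpro 16plex LC-MS/MS with channel sums equalised. Thermal stability is reported relative to control samples, with values from duplicates. Fold changes are given on a log2 scale.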
For the target SCO2 (UniProt O43819), the log2 fold change is 0.153.
On the same count and under the same terms, next, RETSAT (UniProt Q6NUM9): 0.009; SEC31A (UniProt O94979): 0.052.
The same measure, in the same setting: then RBIS (UniProt Q8N0T1), with -0.009; and SLC12A9 (UniProt Q9BXP2), with 0.083; and RNF167 (UniProt Q9H6Y7), with 0.018.
On the same count and under the same terms, then RCOR1 (UniProt Q9UKL0), with 0.01.
Turning to SEC24A (UniProt O95486), the log2 fold change is 0.006.

Compound in another test: CC[C@@H]1C(=O)N(C)c2cnc(Nc3ccc(C(=O)NC4CCN(C)CC4)cc3OC)nc2N1C1CCCC1
The description is as above. In a few lines:
as §1
On to SCAMP2 (UniProt H3BUB6), for which the log2 fold change is -0.015.
Regarding SIK3 (UniProt H0Y4E8), the log2 fold change was 0.032.
Same read-out and setting: next, SCG3 (UniProt Q8WXD2): 0.04; RCOR3 isoform 3 (UniProt Q9P2K3): 0.005; SCAF8 isoform 2 (UniProt Q9UPN6): -0.065.
Consider SASH1 (UniProt O94885), for which the log2 fold change is -0.136.
Turning to SCAMP2 (UniProt O15127), the log2 fold change is -0.009.
Still for that read-out and setting: then RBBP6 (UniProt Q7Z6E9), with -0.061; and RAF1 isoform 2 (UniProt P04049), with 0.135.
Still for that read-out and setting: then RBM39 (UniProt Q14498), with -0.183.
The same measure, in the same setting: then RALY (UniProt Q9UKM9), with 0.113; and ROCK1 (UniProt Q13464), with -0.005.
For RECQL (UniProt P46063), the log2 fold change is -0.032.
Still for that read-out and setting: next, SH3GLB2 (UniProt Q9NR46): -0.148; RAB9A (UniProt P51151): -0.061; RAD50, A0A494C0Y7: 0.077.
The same measure, in the same setting: then SH2D1B (UniProt O14796), with -0.068; and SLBP (UniProt Q14493), with -0.052; and SERINC1 (UniProt Q9NRX5), with 0.001.
Consider RAB3IL1 (UniProt E9PK89), for which the log2 fold change is -0.012.
Same read-out and setting: then RAP2C (UniProt Q9Y3L5), with 0.02; and SCO2 (UniProt O43819), with -0.109; and RUFY3 isoform 3 (UniProt Q7L099), with -0.135.
Same read-out and setting: next, RETSAT (UniProt Q6NUM9): -0.073; SEC31A (UniProt O94979): -0.035.
With RBIS (UniProt Q8N0T1), the log2 fold change was 0.105.
Turning to SLC12A9 (UniProt Q9BXP2), the log2 fold change is 0.014.
On the same count and under the same terms, next, RCOR1 (UniProt Q9UKL0): 0.116.
Still for that read-out and setting: then SEC24A (UniProt O95486), with -0.077.

Compound in another test: CC[C@@H]1C(=O)N(C)c2cnc(Nc3ccc(C(=O)N[C@H]4CC[C@H](N5CCN(CC6CC6)CC5)CC4)cc3OC)nc2N1C(C)C [volasertib]
Described as above. In a few lines: as §1
As to SCAMP2 (UniProt H3BUB6), the log2 fold change was -0.006.
The same measure, in the same setting: then SIK3 (UniProt H0Y4E8), with -0.109; and SCG3 (UniProt Q8WXD2), with 0.134; and RCOR3 isoform 3 (UniProt Q9P2K3), with -0.068.
The same measure, in the same setting: then SAMD4B (UniProt Q5PRF9), with 0.078.
On the same count and under the same terms, next, SCAF8 isoform 2 (UniProt Q9UPN6): -0.27.
On to RBM48 isoform 2 (UniProt Q5RL73), for which the log2 fold change was -0.003.
On the same count and under the same terms, next, SASH1 (UniProt O94885): -0.308 (active); SCAMP2 (UniProt O15127): 0.052.
Still for that read-out and setting: then RBBP6 (UniProt Q7Z6E9), with -0.068; and RAF1 isoform 2 (UniProt P04049), with -0.361.
On the same count and under the same terms, then RPS6KA3 (UniProt P51812), with -0.174; and RBM39 (UniProt Q14498), with -0.487 (active).
For the target RPAIN isoform 8 (UniProt Q86UA6), the log2 fold change is -0.718 (active).
Still for that read-out and setting: then RALY (UniProt Q9UKM9), with -0.05; and ROCK1 (UniProt Q13464), with -0.083.
Same read-out and setting: then RECQL (UniProt P46063), with -0.014.
On the same count and under the same terms, then SH3GLB2 (UniProt Q9NR46), with -0.378 (active).
For RAB9A (UniProt P51151), the log2 fold change was -0.024.
Same read-out and setting: next, RAD50, A0A494C0Y7: -0.109; SH2D1B (UniProt O14796): -0.029.
The same measure, in the same setting: next, SLBP (UniProt Q14493): -0.034.
Same read-out and setting: next, SERINC1 (UniProt Q9NRX5): 0.025; RAB3IL1 (UniProt E9PK89): -0.137; RAP2C (UniProt Q9Y3L5): 0.05.
Consider SCO2 (UniProt O43819), for which the log2 fold change was -0.346.
As for RUFY3 isoform 3 (UniProt Q7L099), the log2 fold change is -0.149.
Consider RETSAT (UniProt Q6NUM9), for which the log2 fold change is -0.073.
Same read-out and setting: next, SEC31A (UniProt O94979): -0.354 (active).
On the same count and under the same terms, then RBIS (UniProt Q8N0T1), with 0.06; and SLC12A9 (UniProt Q9BXP2), with -0.034.
Still for that read-out and setting: next, RNF167 (UniProt Q9H6Y7): 0.003; RCOR1 (UniProt Q9UKL0): 0.001; SEC24A (UniProt O95486): -0.253 (active).
